Measured values as given in PubChem BioAssay (NCATS).
Results filed as inconclusive are left out. Calls of active or inactive are those of the source. The call rests on the fitted dose curve; in most records, active means well fitted activation curve with a large enough effect; inconclusive means small, poorly fitted or top-dose-only effect; inactive means no such curve, though single readings can be large or run the other way.

target: Rap guanine nucleotide exchange factor 3 (Homo sapiens) (UniProt O95398); assay: Confirmatory qHTS for agonist of cAMP-regulated guanine nucleotide exchange factor 3 (EPAC1) (AID 1645881); conditions: EPAC1 Rap1B BODIPY-GDP exchange fluorescence, 100% = cAMP control response; series mostly up to 154 µM;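 further: EPAC1 catalysed release of BODIPY-GDP from Rap1B seen as fluorescence loss; nearly all actives have a fitted effect of over 75% in size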
Sequence (O95398 whole entry, looked up): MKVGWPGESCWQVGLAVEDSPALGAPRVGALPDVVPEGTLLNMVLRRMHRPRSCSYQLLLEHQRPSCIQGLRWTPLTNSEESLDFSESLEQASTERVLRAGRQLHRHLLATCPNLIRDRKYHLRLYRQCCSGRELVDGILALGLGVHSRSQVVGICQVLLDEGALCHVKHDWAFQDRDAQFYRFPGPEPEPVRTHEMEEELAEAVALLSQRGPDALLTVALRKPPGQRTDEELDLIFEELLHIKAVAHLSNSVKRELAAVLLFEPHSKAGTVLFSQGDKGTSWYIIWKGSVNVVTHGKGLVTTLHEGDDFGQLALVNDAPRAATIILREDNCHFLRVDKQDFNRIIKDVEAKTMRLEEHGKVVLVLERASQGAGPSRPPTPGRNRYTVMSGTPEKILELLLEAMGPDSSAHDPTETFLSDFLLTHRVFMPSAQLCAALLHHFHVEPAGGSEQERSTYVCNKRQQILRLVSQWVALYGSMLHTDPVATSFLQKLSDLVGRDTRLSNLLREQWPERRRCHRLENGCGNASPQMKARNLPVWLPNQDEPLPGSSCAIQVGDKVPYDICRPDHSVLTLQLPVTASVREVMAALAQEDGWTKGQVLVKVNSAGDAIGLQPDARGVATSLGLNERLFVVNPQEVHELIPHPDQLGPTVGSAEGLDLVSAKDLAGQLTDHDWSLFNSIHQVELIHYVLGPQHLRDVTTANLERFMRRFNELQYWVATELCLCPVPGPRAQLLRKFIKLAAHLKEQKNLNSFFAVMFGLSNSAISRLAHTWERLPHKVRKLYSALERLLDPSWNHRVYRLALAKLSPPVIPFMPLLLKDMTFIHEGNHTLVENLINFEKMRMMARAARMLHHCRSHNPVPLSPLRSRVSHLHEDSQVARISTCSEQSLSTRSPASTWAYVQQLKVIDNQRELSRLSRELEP

SMILES | outcome
Clc1ccc(CO/N=C(\Cn2ccnc2)c2ccc(Cl)cc2Cl)c(Cl)c1 | inactive
Clc1ccc(CSC(Cn2ccnc2)c2ccc(Cl)cc2Cl)cc1 (stereo not drawn) | inactive
C[C@H](N)[C@H](O)c1ccc(O)c(O)c1 | inactive
